The panel holds about 83,000 compounds, 20% with a hit somewhere; the sample as a whole holds those more often.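 Results are percent growth after 48 hours of single-concentration exposure. 100 means growth as in untreated cells, lower positive values show inhibition; negative values down to -100 show cell death.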 A number with no mark means an inactive call. Active and inactive are the calls of the source. Rule for the calls: active = growth percent below 10; inactive = the rest.

The results in this text go back to PubChem BioAssay (NCI).

The subject of one test is NCI-H322M lung. The test is described as follows: NCI-60 one-dose screen, 48 h (100 = growth as untreated, 0 = no growth, -100 = all killed). As to conditions: 10 µM unless noted.
Consider `COc1ccc(/C=C(/C(=O)N2CCCCC2)c2cc(OC)c(OC)c(OC)c2)cc1`, for which the growth was 45.2%.

Take `COc1ccc(OC)c(Cn2cc3c(c2)-c2oncc2CC3)c1`: the growth was 26%.

Consider `COc1ccc(CN2C(=O)/C(=C\C(=O)c3ccc(OCCN4CCCCC4)cc3)c3ccccc32)cc1`, for which the growth was 91.4%.

On to `COc1ccc(/C=C2\SC(=O)N(Cc3cc(=O)oc4ccc(OC)cc34)C2=O)cc1`, for which the growth is 84.9%.

Regarding `O=c1oc2ccc3ccccc3c2cc1-c1ccnc2[nH]c(=S)[nH]c(=O)c12`, the growth is 92.9%.

Take `O=C(O)c1occ(Cl)c1Cl`: the growth is 116%.

For `COc1ccc(Cn2cc3c(c2-c2ccccc2)CCc2cnoc2-3)cc1OC`, the growth is 44.8%.

With `CCCCN(CCCC)CC(O)CN(CC)CC` (stereo not given), the growth was 97.6%.

As for `O=C(/C=C/c1c[nH]c2ccccc12)c1cc2ccccc2o1`, the growth is 99.7%.

Regarding `COc1ccc2sc(-n3nc4nc5n(c(=O)c4c3N)-c3ccccc3Sc3ccccc3-5)nc2c1`, the growth was 75.4%.

As for `CCOC(=O)NNc1[nH]c(-c2ccc(OC)cc2)cc1C#N`, the growth was 79.4%.

On to `COc1ccc(-c2cn3ccnc3c(-c3ccc4ncn(C5CCCCC5)c4c3)n2)cc1`, for which the growth was 68.5%.

On to `CCOC(=O)C1=NN(c2ccccc2)C2=NC(=O)/C(=C\c3cn(-c4ccccc4)nc3-c3cc4ccccc4o3)C(=O)N12`, for which the growth is 89.6%.

Turning to `O=C(/C=C1\C(=O)N(Cc2ccc([N+](=O)[O-])cc2)c2ccccc21)c1ccc(OCCN2CCCCC2)cc1`, the growth was 49.2%.

In the case of `NNC(=S)N1N=C(c2cc3ccccc3o2)CC1c1c[nH]c2ccccc12` (stereo not given), the growth is 39.6%.

Turning to `O=C(/C=C1\C(=O)N(Cc2ccccc2)c2ccccc21)c1ccc(OCCN2CCCCC2)cc1`, the growth was 92.6%.

On to `COc1ccc(CN2C(=O)/C(=C\C(=O)c3ccc(OCCN4CCCC4)cc3)c3ccccc32)cc1`, for which the growth is 97.6%.

For the compound `C[C@@H](c1ccc2c(c1)[nH]c1ccc(Cl)cc12)c1nc2ccccc2[nH]1`, the growth is 87.3%.

Take `c1ccc(-c2cn3ccnc3c(-c3ccc4ncn(C5CCCCC5)c4c3)n2)cc1`: the growth was 94.8%.

As to `C[C@@H](c1ccc2c(c1)[nH]c1ccc(Cl)cc12)c1nc2ccc(Cl)cc2[nH]1`, the growth is 85.8%.

For the compound `COc1cc(CNC(=O)CCCC/C=C/C(C)C)ccc1OCc1nnc(Nc2ccccc2F)o1`, the growth is 86.1%.

In the case of `Cc1c(CN(C)C)cc(C(C)C)cc1C(C)C`, the growth is 129%.

On to `O=S(=O)(O)c1ccc2c(c1)Sc1cc(S(=O)(=O)O)ccc1O2`, for which the growth is 118%.

For `COc1ccc(Cn2cc3c(c2-c2ccccc2)CCc2cnoc2-3)cc1N`, the growth is 35%.

On to `COc1ccc(/C=C(/C(=O)N2CCN(c3ccc(C)cc3)CC2)c2cc(OC)c(OC)c(OC)c2)cc1N`, for which the growth is 43.7%.

For `C=CCN(C)C`, the growth was 114%.

For the compound `CCNc1nnc(COc2ccc(CNC(=O)CCCC/C=C/C(C)C)cc2OC)o1`, the growth was 107%.

Consider `COc1ccc2oc(=O)cc(CN3C(=O)S/C(=C\c4ccc(Cl)cc4)C3=O)c2c1`, for which the growth was 104%.

On to `CC(C)OC(=O)Nn1cnc2ccccc21`, for which the growth was 122%.

Take `COc1ccc(Cn2cc3c(c2-c2ccc(OC)cc2)CCc2cnoc2-3)cc1`: the growth is 43.5%.

Take `COc1cc(Cn2ccc3c2-c2oncc2CC3)cc(OC)c1`: the growth was 33.2%.

As to `COc1cccc(Cn2cc3c(c2)-c2oncc2CC3)c1`, the growth was 19.2%.

For `COc1ccc(C2=C/C(=C\c3ccc(Cl)cc3)C(=O)NN2C(=S)NN)cc1`, the growth is 102%.

Regarding `COc1ccc(Cn2cc3c(c2)-c2oncc2CC3)cc1OC`, the growth was 22.9%.

For the compound `COc1ccccc1Nc1nnc(COc2ccc(CNC(=O)CCCC/C=C/C(C)C)cc2OC)o1`, the growth was 97.4%.

Consider `N=c1c2c(=O)n3c(nc2nc2sc4ccc(Cl)cc4n12)-c1ccccc1Sc1ccccc1-3`, for which the growth was 16.4%.

As for `CCCC(=O)NNc1[nH]c(-c2cc(OC)c(OC)c(OC)c2)cc1C(=O)OCC`, the growth was 145%.

In the case of `COc1ccc(Cn2cc3c(c2-c2ccc(O)cc2)CCc2cnoc2-3)cc1`, the growth was 18.8%.

For the compound `COc1ccc(OC)c(Cn2cc3c(c2-c2ccccc2)CCc2cnoc2-3)c1`, the growth is 57.5%.

As to `CCCCCCCCCCCCCCCCCC1=NCCN1CS(=O)(=O)O`, the growth is 15.5%.

A further test has as its system NCI-H460 lung. The test is described as above. The settings on record: 10 µM unless noted.
With `COc1ccc(/C=C(/C(=O)N2CCCCC2)c2cc(OC)c(OC)c(OC)c2)cc1`, the growth was 11.6%.

On to `COc1ccc(OC)c(Cn2cc3c(c2)-c2oncc2CC3)c1`, for which the growth was 14.1%.

In the case of `COc1ccc(CN2C(=O)/C(=C\C(=O)c3ccc(OCCN4CCCCC4)cc3)c3ccccc32)cc1`, the growth was 94.7%.

As to `COc1ccc(/C=C2\SC(=O)N(Cc3cc(=O)oc4ccc(OC)cc34)C2=O)cc1`, the growth is 94.1%.

As for `O=c1oc2ccc3ccccc3c2cc1-c1ccnc2[nH]c(=S)[nH]c(=O)c12`, the growth is 103%.

On to `O=C(O)c1occ(Cl)c1Cl`, for which the growth is 118%.

Consider `COc1ccc(Cn2cc3c(c2-c2ccccc2)CCc2cnoc2-3)cc1OC`, for which the growth is 7.98% (active).

As for `CCCCN(CCCC)CC(O)CN(CC)CC` (stereo not given), the growth was 114%.

`O=C(/C=C/c1c[nH]c2ccccc12)c1cc2ccccc2o1`: the growth is 107%.

On to `COc1ccc2sc(-n3nc4nc5n(c(=O)c4c3N)-c3ccccc3Sc3ccccc3-5)nc2c1`, for which the growth is 84.9%.

Consider `CCOC(=O)NNc1[nH]c(-c2ccc(OC)cc2)cc1C#N`, for which the growth is 99.1%.

Turning to `COc1ccc(-c2cn3ccnc3c(-c3ccc4ncn(C5CCCCC5)c4c3)n2)cc1`, the growth was 8.91% (active).

For `CCOC(=O)C1=NN(c2ccccc2)C2=NC(=O)/C(=C\c3cn(-c4ccccc4)nc3-c3cc4ccccc4o3)C(=O)N12`, the growth is 97%.

Consider `O=C(/C=C1\C(=O)N(Cc2ccc([N+](=O)[O-])cc2)c2ccccc21)c1ccc(OCCN2CCCCC2)cc1`, for which the growth is 39%.

For `NNC(=S)N1N=C(c2cc3ccccc3o2)CC1c1c[nH]c2ccccc12` (stereo not given), the growth is 24.7%.

Regarding `O=C(/C=C1\C(=O)N(Cc2ccccc2)c2ccccc21)c1ccc(OCCN2CCCCC2)cc1`, the growth is 87.7%.

In the case of `COc1ccc(CN2C(=O)/C(=C\C(=O)c3ccc(OCCN4CCCC4)cc3)c3ccccc32)cc1`, the growth was 94.4%.

Take `C[C@@H](c1ccc2c(c1)[nH]c1ccc(Cl)cc12)c1nc2ccccc2[nH]1`: the growth is 101%.

Consider `c1ccc(-c2cn3ccnc3c(-c3ccc4ncn(C5CCCCC5)c4c3)n2)cc1`, for which the growth is 62.2%.

Turning to `C[C@@H](c1ccc2c(c1)[nH]c1ccc(Cl)cc12)c1nc2ccc(Cl)cc2[nH]1`, the growth was 82.4%.

On to `COc1cc(CNC(=O)CCCC/C=C/C(C)C)ccc1OCc1nnc(Nc2ccccc2F)o1`, for which the growth was 80.3%.

`Cc1c(CN(C)C)cc(C(C)C)cc1C(C)C`: the growth is 111%.

Turning to `O=S(=O)(O)c1ccc2c(c1)Sc1cc(S(=O)(=O)O)ccc1O2`, the growth was 118%.

Regarding `COc1ccc(Cn2cc3c(c2-c2ccccc2)CCc2cnoc2-3)cc1N`, the growth was -4.24% (active).

Consider `COc1ccc(/C=C(/C(=O)N2CCN(c3ccc(C)cc3)CC2)c2cc(OC)c(OC)c(OC)c2)cc1N`, for which the growth is 5.51% (active).

In the case of `C=CCN(C)C`, the growth is 108%.

On to `CCNc1nnc(COc2ccc(CNC(=O)CCCC/C=C/C(C)C)cc2OC)o1`, for which the growth is 103%.

In the case of `COc1ccc2oc(=O)cc(CN3C(=O)S/C(=C\c4ccc(Cl)cc4)C3=O)c2c1`, the growth is 102%.

As to `CC(C)OC(=O)Nn1cnc2ccccc21`, the growth is 114%.

As for `COc1ccc(Cn2cc3c(c2-c2ccc(OC)cc2)CCc2cnoc2-3)cc1`, the growth is 0.836% (active).

Take `COc1cc(Cn2ccc3c2-c2oncc2CC3)cc(OC)c1`: the growth is 7.4% (active).

Take `COc1cccc(Cn2cc3c(c2)-c2oncc2CC3)c1`: the growth was 1.35% (active).

For the compound `COc1ccc(C2=C/C(=C\c3ccc(Cl)cc3)C(=O)NN2C(=S)NN)cc1`, the growth was 102%.

Turning to `COc1ccc(Cn2cc3c(c2)-c2oncc2CC3)cc1OC`, the growth is 1.13% (active).

As for `COc1ccccc1Nc1nnc(COc2ccc(CNC(=O)CCCC/C=C/C(C)C)cc2OC)o1`, the growth was 105%.

As for `N=c1c2c(=O)n3c(nc2nc2sc4ccc(Cl)cc4n12)-c1ccccc1Sc1ccccc1-3`, the growth was 10.7%.

`CCCC(=O)NNc1[nH]c(-c2cc(OC)c(OC)c(OC)c2)cc1C(=O)OCC`: the growth was 123%.

On to `COc1ccc(Cn2cc3c(c2-c2ccc(O)cc2)CCc2cnoc2-3)cc1`, for which the growth is 1.39% (active).

As to `COc1ccc(OC)c(Cn2cc3c(c2-c2ccccc2)CCc2cnoc2-3)c1`, the growth was 22.7%.

As for `CCCCCCCCCCCCCCCCCC1=NCCN1CS(=O)(=O)O`, the growth was -79.1% (active).
